Laboratory results taken from PubChem BioAssay AID686979 (National Center for Advancing Translational Sciences (NCATS), 2013).
Out of some 420,000 compounds screened, about 50,000 (12%) were called active. Another 26% or so got no clear call; they are omitted. This is one part of a sample in which actives are shown more often than they occur. The call rests on the fitted dose curve; in most records, active means well fitted inhibition curve with a large enough effect; inconclusive means small, poorly fitted or top-dose-only effect; inactive means flat fitted curve, though single readings scatter.

assay: qHTS for Inhibitors of human tyrosyl-DNA phosphodiesterase 1 (TDP1): qHTS in cells in presence of CPT; conditions: chicken DT40 Tdp1-/-;hTDP1 cells + 20 nM CPT, ATP luminescence, 48 h; series mostly up to 46.2 µM; activity change, negative = growth inhibition: at the top concentration; further: nearly all actives have a fitted effect of over 55% in size
Excerpt: Human tyrosyl-DNA phosphodiesterase 1 (TDP1) is a novel repair gene, and we propose to use it as a new target for anticancer drug development. TDP1 is not an essential protein, but under treatment with topoisomerase I poison (camptothecin: CPT), TDP1 works as a critical factor for cell survival. To directly identify novel TDP1 inhibitors active in a cellular environment, we have knocked-out the Tdp1 gene in chicken DT40 cells (Tdp1-/-) and generated a complemented counterpart cells that contains a stable transfection of the human TDP1 gene (Tdp1-/-;hTDP1 cells). For the primary screen, Tdp1-/-;hTDP1 cells will be exposed to small molecules in the presence or absence of CPT, and their growth kinetics will be evaluated after 48 hours by measuring ATP activity. […] The hit compounds will then be evaluated in the presence or absence of CPT using Tdp1-/- cells. […] In tertiary assays, biochemical gel-based assays will be used to assess whether the hit compounds specifically target TDP1. To this end, we have screened this cell line against the MLSMR in two primary screens. In one screen we add CPT and in the other we screen in the absence of CPT; this AID represents the screen where CPT was present. NIH Chemical Genomics Center [NCGC] NIH Molecular Libraries Probe Centers Network [MLPCN] MLPCN Grant: MH095538 Assay Submitter (PI): Yves Pommier, NCI
DT40-hTDP1 cells with 20 nM Camptothecin (add 20 microL of 1 mM CPT stock in 1 L of cell culture medium) were dispensed at 400 cells/5microL/well in tissue culture treated 1536-well white wall/solid bottom assay plates (Greiner Bio-One North America, NC, U.S.A.) using a Multidrop Combi 8 channel dispenser (Thermo Fisher, Waltham, MA, USA). 23 nL compounds and controls were transferred using the pin tool (Kalypsys, San Diego, CA, USA) to the assay plates. The assay plates were then incubated at 37 masculineC for a minimum 48 hr. Three microL of Cell Titer Glo solution was added to the plates and incubated at RT in dark for 30 min. Luminescence was read using ViewLux (Perkin Elmer) with 1 sec exposure slow speed, high gain and 2x binning.
On the % scale 0 is the no-effect control and ±100 the full control effect; potency means the concentration at half of the fitted maximal effect.

For O=C(CN1C(=O)CSC1=O)N1CCCC(Nc2ccc(F)cc2)C1 (stereo unspecified), which “activity change, negative = growth inhibition” value is on record?
The value was 0.241% (inactive).

Which “activity change, negative = growth inhibition” value does the source give for O=C(COC(=O)c1cccs1)NCc1cccs1 here?
The value was 2.73% (inactive).

With COc1cc2c(cc1OC)C(c1ccccc1Br)NC(=O)C2 (stereo unspecified) as the molecule, how does the “activity change, negative = growth inhibition” value read?
The value was -11.7% (inactive).

Which “activity change, negative = growth inhibition” value does the source give for COc1cc(C(=O)OCCCN2CCOCC2)cc(OC)c1OC here?
The value was -16.7% (inactive).

For COc1cc(OC)c(NC(=O)c2cnc(N3CCCC3)nc2C)cc1Cl, which “activity change, negative = growth inhibition” value is on record?
The value was -13.5% (inactive).

With CCN([C@H](CO)C(C)C)S(=O)(=O)c1ccccc1Br as the molecule, how does the “activity change, negative = growth inhibition” value read?
The value was -1.97% (inactive).

With NC(=O)c1ncn([C@@H]2O[C@H](CNCc3cnc(N4CCOCC4)s3)[C@@H](O)[C@H]2O)n1 as the molecule, how does the “activity change, negative = growth inhibition” value read?
Its value is 1.26% (inactive).

For Cc1ccc(-c2csc(NC(=O)c3cnccn3)n2)cc1C, which Potency is on record?
The Potency was “inactive”.

For CCC(C)c1ccc(NC(=S)NCc2ccccn2)cc1 (stereo unspecified), which “activity change, negative = growth inhibition” value is on record?
The value was -8.87% (inactive).

With CC1CCN(C(=O)Cn2c(=O)n(-c3ccc(Cl)cc3)c(=O)c3c4c(sc32)CCC4)CC1 as the molecule, how does the “activity change, negative = growth inhibition” value read?
Its value is 0.402% (inactive).

With Cc1ccc(Cc2c(-c3ccco3)nc3ccc(Cl)cn23)cc1 as the molecule, how does the Potency read?
Its Potency is 8.2 µM (active).

With c1ccc2c(CNn3cnnc3)cccc2c1 as the molecule, how does the “activity change, negative = growth inhibition” value read?
Its value is -4.07% (inactive).

Which “activity change, negative = growth inhibition” value does the source give for Cc1cccc(-c2nc3ccccc3c(=O)n2NC(=O)Cc2ccc(Cl)cc2)c1 here?
Its value is 7.87% (inactive).

With CCCn1nc(C(=O)NNC(=O)CCOc2ccccc2OCC)c2ccccc2c1=O as the molecule, how does the “activity change, negative = growth inhibition” value read?
Its value is 1.4% (inactive).

For CC1CCN(S(=O)(=O)c2nnc(NC(=O)COc3ccccc3F)s2)CC1, which “activity change, negative = growth inhibition” value is on record?
Its value is -0.652% (inactive).

With Cn1cnc(S(=O)(=O)Nc2ccc3c(c2)OCCO3)c1 as the molecule, how does the “activity change, negative = growth inhibition” value read?
The value was -11.7% (inactive).

With Cc1nnc(SCc2cc(=O)c3cc(F)ccc3[nH]2)n1C as the molecule, how does the “activity change, negative = growth inhibition” value read?
The value was 10% (inactive).

With CCOC(=O)CSc1nc(N2CCOCC2)c2c(c1C#N)CC(C(C)C)OC2 (stereo unspecified) as the molecule, how does the “activity change, negative = growth inhibition” value read?
The value was 4.05% (inactive).

Which “activity change, negative = growth inhibition” value does the source give for Cc1ccc(CN2CC(C(=O)NNC(=O)Cn3ccc(C(F)(F)F)n3)CC2=O)cc1 (stereo unspecified) here?
The value was 3.76% (inactive).

Which “activity change, negative = growth inhibition” value does the source give for COCCN(C(=O)CCC(=O)Nc1nccs1)C(C(=O)NC(C)(C)C)c1ccc(Cl)cc1 (stereo unspecified) here?
Its value is -4.68% (inactive).

Which “activity change, negative = growth inhibition” value does the source give for Cc1cc(C)cc(NC(=O)C(c2ccccc2)N2CCN(CC(=O)N3CCCC3)CC2)c1 (stereo unspecified) here?
Its value is 4.68% (inactive).

Which “activity change, negative = growth inhibition” value does the source give for Cc1nc2ccccc2cc1O here?
The value was -22.8% (inactive).

Which Potency does the source give for S=C(NCCc1ccccc1)N1CCn2cccc2C1c1ccncc1 (stereo unspecified) here?
The Potency was 18.4 µM (active).

With O=C1c2ccccc2S(=O)(=O)c2cc(N3CCN(c4ccccn4)CC3)ccc21 as the molecule, how does the “activity change, negative = growth inhibition” value read?
Its value is -14.1% (inactive).

Which “activity change, negative = growth inhibition” value does the source give for C[C@H](CO)N1C[C@H](C)[C@H](CN(C)C(=O)c2ccncc2)OCc2ccccc2-c2c(n(C)c3ccccc23)C1=O here?
Its value is -22.7% (inactive).

With Cc1ccc(NS(=O)(=O)c2ccc3c(c2)NC(=O)CO3)cc1 as the molecule, how does the “activity change, negative = growth inhibition” value read?
The value was -25.8% (inactive).

Which “activity change, negative = growth inhibition” value does the source give for Cc1[nH]c2ccccc2c1C(=O)CSCC(=O)O here?
Its value is -19.6% (inactive).

With Cc1sc2ncnc(SCC(=O)NC3CCS(=O)(=O)C3)c2c1C (stereo unspecified) as the molecule, how does the “activity change, negative = growth inhibition” value read?
Its value is 0.145% (inactive).

For Cn1ccnc1-c1nnn(-c2ccc(F)cc2)n1, which “activity change, negative = growth inhibition” value is on record?
Its value is -4.66% (inactive).

Which Potency does the source give for CC(=O)c1ccc(N2CCN(C(=O)C3CCN(S(=O)(=O)c4ccc5c(c4)CC(C)N5C(=O)C4CC4)CC3)CC2)cc1 (stereo unspecified) here?
Its Potency is 11.6 µM (active).

Which “activity change, negative = growth inhibition” value does the source give for FC(F)(F)c1cccc(Cc2noc(CN3CCC(N4CCCCC4)CC3)n2)c1 here?
The value was -18.7% (inactive).

With c1ccc(NCc2cccc3ccccc23)nc1 as the molecule, how does the “activity change, negative = growth inhibition” value read?
Its value is -7.92% (inactive).

Which Potency does the source give for CC1CCN(C(=O)c2ccc(S(=O)(=O)Cc3cc(F)ccc3F)c([N+](=O)[O-])c2)CC1 here?
Its Potency is 6.51 µM (active).

Which Potency does the source give for Cn1c(=O)c2c(nc(N/N=C/c3cccs3)n2Cc2ccc(Br)cc2)n(C)c1=O here?
The Potency was 20.6 µM (active).

For c1ccc2c(c1)CSc1sccc1C2=C1CCNCC1, which Potency is on record?
The Potency was 20.6 µM (active).

With O=C(NCCCN1CCCC1=O)C(=O)NCC1OCCN1S(=O)(=O)c1ccc(Br)cc1 (stereo unspecified) as the molecule, how does the Potency read?
The Potency was 18.4 µM (active).

For CCC(C(=O)NC1CCCCC1)N(C(=O)c1snc(C(N)=O)c1N)c1ccc(OC)cc1OC (stereo unspecified), which “activity change, negative = growth inhibition” value is on record?
Its value is -28.2% (inactive).

For O=[N+]([O-])c1ccc(N2CCN(S(=O)(=O)c3ccccc3)CC2)cc1N1CCc2ccccc2C1, which “activity change, negative = growth inhibition” value is on record?
The value was 7.97% (inactive).

With COc1ccc(C(=O)NCCn2nc(C)cc2C)cc1OC1CCN(C(C)=O)CC1 as the molecule, how does the “activity change, negative = growth inhibition” value read?
The value was -1.37% (inactive).

For O=C(c1ccc2c(=O)n(Cc3ccco3)c(=S)[nH]c2c1)N1CCCC1, which “activity change, negative = growth inhibition” value is on record?
Its value is -22.9% (inactive).

For Cc1cc(C(=O)Nc2cccc(C(F)(F)F)c2)c2c(C)nn(-c3cccc(F)c3)c2n1, which Potency is on record?
The Potency was 18.4 µM (active).

With CCC(=O)Nc1ccc(C(=O)NNC(=O)c2ccc(Cl)cc2)cc1 as the molecule, how does the “activity change, negative = growth inhibition” value read?
The value was -2.54% (inactive).

For Cc1ccc(-n2nc3ccc(NC(=O)/C=C/c4ccco4)cc3n2)cc1C, which Potency is on record?
The Potency was 23.1 µM (active).

Which “activity change, negative = growth inhibition” value does the source give for CN1C(=O)c2cccc3c(N)ccc(c23)C1=O here?
Its value is -22.8% (inactive).

For COc1cccc(CNC(=O)c2cccnc2Sc2ccc(Cl)cc2)c1, which “activity change, negative = growth inhibition” value is on record?
The value was -12.8% (inactive).

For Cc1ccccc1SCC(=O)OCC(=O)N1CC(=O)Nc2ccccc21, which “activity change, negative = growth inhibition” value is on record?
Its value is 5.39% (inactive).

Which Potency does the source give for O=C(/C=C/c1ccc(F)cc1)Nc1cccc(S(=O)(=O)Nc2cccc(C(F)(F)F)c2)c1 here?
The Potency was 14.6 µM (active).

For COc1ccc(S(=O)(=O)Nc2ccc(S(=O)(=O)N3CCCCC3)cc2)cc1OC, which “activity change, negative = growth inhibition” value is on record?
The value was 1.55% (inactive).

Which Potency does the source give for CCOC(=O)C(C(=O)c1ccccc1)C(c1ccccc1)c1nccc2ccccc12 (stereo unspecified) here?
The Potency was 20.6 µM (active).

For CN(Cc1ccccc1)C(=O)c1cc2c(=O)n(C)c3ccccc3c2s1, which “activity change, negative = growth inhibition” value is on record?
Its value is -4.23% (inactive).

With CCOc1ccc(N(CC)S(=O)(=O)N2CCCC(C(=O)Nc3ccc(C(C)=O)cc3)C2)cc1 (stereo unspecified) as the molecule, how does the Potency read?
Its Potency is 20.6 µM (active).

With COc1ccccc1NC(=O)C1=C(C)Nc2ncnn2C1c1ccc(C)o1 (stereo unspecified) as the molecule, how does the “activity change, negative = growth inhibition” value read?
Its value is 0.297% (inactive).

With CCC(C)N1CC(=O)N2Cc3[nH]c4ccccc4c3C[C@H]2C1=O (stereo partly specified) as the molecule, how does the “activity change, negative = growth inhibition” value read?
The value was -2.41% (inactive).

For COc1cccc(CC(=O)Nc2nc(-c3ccc(OC)c(OC)c3)cs2)c1, which “activity change, negative = growth inhibition” value is on record?
The value was -62.3% (inactive).

Which “activity change, negative = growth inhibition” value does the source give for COC(=O)C1NN=C(C(=O)c2ccc(Br)cc2)C1c1cccc(Br)c1 (stereo unspecified) here?
The value was 6.78% (inactive).

Which “activity change, negative = growth inhibition” value does the source give for CCCCOc1ccc(C(C)(O)CCN2CCOCC2)cc1 (stereo unspecified) here?
The value was 7.6% (inactive).
